In assay [1] the test system is XIP peptide (Xip251-270) binding. Put plainly: XIP fragment 251-270 binding compounds – biochemical, small-molecule microarray, fluorescence 635/667 nm, 0.1 µg/mL protein, primary screen (AID 1182). The following applies: fluorescent protein binding, 635 nm, higher = more signal, called active from +8 up or from −8 down.
Assay [2] relates to XIP peptide (Xip251-270). Put plainly: compounds binding XIP fragment 251-270 – biochemical, small-molecule microarray, fluorescence 635/667 nm, 0.5 µg/mL protein, primary screen (AID 1183). The following applies: fluorescence 635 nm, higher = more signal.
Assay [3] in a line: blood-stage malaria parasite viability loss – strain 3D7, DAPI fluorescence, 100 nL, primary screen (AID 1184).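 Note: parasites grown inside human red blood cells in medium with human serum.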 The following applies: P. falciparum 3D7 growth, 3 d, higher = more signal.
Assay [4] deals with Homeobox protein Hox-A13 (Mus musculus) (UniProt Q62424). Put plainly: disruptors of Hoxa13 oligonucleotide interaction – biochemical, fluorescence polarization, labeled oligonucleotide, primary screen (AID 1185). As to conditions: Hoxa13:DNA binding, 15 min, higher = more signal, called active from +8 up or from −8 down. On the technique in general: Fluorescence polarisation rises when a labelled molecule tumbles more slowly, as on binding a larger partner.

A short description of assay [5]: blockers of DNA damage checkpoint Chk1 activation – imaging, HeLa, hydroxyurea, phospho-Chk1 antibody, percent positive cells, primary screen (AID 1186). The following applies: hydroxyurea-induced phospho-Chk1 immunofluorescence imaging, higher = more signal.
A short description of assay [6]: blockers of DNA damage checkpoint Chk1 activation – imaging, HeLa, hydroxyurea, phospho-Chk1 nuclear intensity, primary screen (AID 1187). As to conditions: hydroxyurea-induced phospho-Chk1 immunofluorescence imaging, higher = more signal.

In PubChem BioAssay one finds composite z-score and z-score data, which are given here for 17 compounds.

The source made the active and inactive calls. Unless noted, the rule behind the calls is not given here.

Chain of Homeobox protein Hox-A13 (Mus musculus) (Q62424 whole entry, looked up): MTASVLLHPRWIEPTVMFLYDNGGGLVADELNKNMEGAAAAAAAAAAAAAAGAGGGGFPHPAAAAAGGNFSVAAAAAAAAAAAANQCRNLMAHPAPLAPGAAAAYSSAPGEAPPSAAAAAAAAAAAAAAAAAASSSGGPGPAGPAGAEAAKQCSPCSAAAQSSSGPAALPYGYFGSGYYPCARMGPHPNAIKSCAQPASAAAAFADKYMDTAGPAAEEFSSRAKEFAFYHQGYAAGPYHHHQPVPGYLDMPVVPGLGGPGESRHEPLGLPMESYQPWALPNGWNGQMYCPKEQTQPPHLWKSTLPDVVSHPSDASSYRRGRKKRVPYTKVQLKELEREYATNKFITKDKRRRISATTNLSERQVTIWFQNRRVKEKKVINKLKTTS

For the compound `CCOC(=O)[C@H]1CC=C2CC1C(=O)N1CCC[C@@H]1[C@@H]2O[Si](C)(C)C(C)(C)C` (some centres not stated), the composite z-score in assay [1] was -0.473 (inactive); in assay [2], -0.216. In addition, the z-score was -0.575 in assay [3], -5.97 (inactive) in assay [4], -0.696 (inactive) in assay [5] and -0.559 (inactive) in assay [6].
On to `NCCCCCNC(=O)[C@@H]1C[C@@H]2C(=O)N[C@@H](Cc3ccccc3)C(=O)N2[C@@H]1c1cccc(OCCO)c1`, for which the composite z-score in assay [1] was 0.251 (inactive); in assay [2], 0.595. The z-score is 0.304 in assay [3], -4.39 (inactive) in assay [4], -0.143 (inactive) in assay [5] and -0.223 (inactive) in assay [6].
As to `O=C1[C@H]2C=C(Br)[C@H](C[C@@H]2OCCCCO)[C@@]12CO2`, the composite z-score is 0.091 (inactive) in assay [1] and 0.141 in assay [2]. Moreover, the z-score in assay [3] is -0.234; in assay [4], -1.71 (inactive); in assay [5], -0.0513 (inactive); in assay [6], -0.265 (inactive).
With `CCOC(=O)C[C@H]1[C@H](OC(=O)Cc2ccc3c(c2)OCO3)[C@@H](NC(=O)c2ccc(-c3ccccc3)cc2)c2cc(OCCCO)ccc2N1C(=O)Cc1ccc(OC)cc1`, the composite z-score in assay [1] is 0.784 (inactive); in assay [2], 0.0066. Moreover, the z-score in assay [3] was -1.72; in assay [4], -1.61 (inactive); in assay [5], -0.324 (inactive); in assay [6], -0.116 (inactive).
As for `CC(C)N1C(=O)[C@@]2(Cc3ccccc31)c1ccccc1C(=O)N(C1CCCCC1)[C@H]2c1ccc(CO)cc1`, the results for the composite z-score in assay [1] and in assay [2] were -0.091 (inactive) and 0.709, respectively. In addition, the z-score in assay [3] is -0.288; in assay [4], -0.666 (inactive); in assay [5], -0.0292 (inactive); in assay [6], 0.029 (inactive).
For `CCCCN1CC=CC23O[C@@H]4/C=C\CCC(C)OC(=O)C4[C@H]2C(=O)N(CCCCCO)[C@@H]3C1=O` (some centres not stated), the composite z-score in assay [1] is -0.725 (inactive); in assay [2], 0.552. Further, the z-score was -0.232 in assay [3], -4.53 (inactive) in assay [4], -0.795 (inactive) in assay [5] and -0.518 (inactive) in assay [6].
Take `CCCCN1CC=CC23O[C@@H]4C=CCOC(=O)[C@@H]4[C@H]2C(=O)N(CCCCCO)[C@@H]3C1=O` (some centres not stated): the composite z-score in assay [1] is -0.338 (inactive); in assay [2], 0.0889. In addition, the z-score was -0.198 in assay [3], -3.39 (inactive) in assay [4], -0.0035 (inactive) in assay [5] and -0.504 (inactive) in assay [6].
Turning to `CC(C)(C)OC(=O)CC[C@]1(C(=O)O)N=C(c2ccc(OCCCO)cc2)O[C@H]1c1ccccc1N=[N+]=[N-]`, the composite z-score in assay [1] is 1.25 (inactive); in assay [2] it was 0.907. The z-score in assay [3] is -0.164; in assay [4] it was -5.39 (inactive); in assay [5] it was 0.0751 (inactive); in assay [6], -0.136 (inactive).
For the compound `CC(=O)n1cc(C(O)C2C=CC3C(=O)N(C)C(=O)C3N2Nc2ccccc2)c2ccccc21` (configuration not stated), the composite z-score in assay [1] is 0.144 (inactive); in assay [2] it was 0.383. Further, the z-score was 0.413 in assay [3], -3.76 (inactive) in assay [4], -0.47 (inactive) in assay [5] and -0.987 (inactive) in assay [6].
With `CC(C)C(=C=CC[C@@H](O)c1ccccc1OCCO)CCO`, the composite z-score was 0.305 (inactive) in assay [1] and -0.161 in assay [2]. Further, the z-score in assay [3] was -0.637; in assay [4], -2.91 (inactive); in assay [5], -0.306 (inactive); in assay [6], 0.231 (inactive).
Take `CC(C)(C)OC(=O)CC[C@@]1(C(=O)NCC(O)CO)N=C(c2ccc(OCCCO)cc2)O[C@@H]1c1ccccc1N=[N+]=[N-]` (some centres not stated): the results for the composite z-score in assay [1] and in assay [2] were 1.01 (inactive) and 0.795, respectively. In addition, the z-score in assay [3] is -1.86; in assay [4], -4.43 (inactive); in assay [5], -0.436 (inactive); in assay [6] it was -0.65 (inactive).
For `COc1ccc([Si](C)(C)[C@H]2[C@H](CCn3cc([C@H](O)c4ccccc4)nn3)O[C@@]3(C(=O)N(Cc4cccc(N5CCOC5=O)c4)c4ccccc43)[C@@H]2C)cc1`, the values for the composite z-score in assay [1] and in assay [2] were -0.44 (inactive) and 0.548, respectively. For the same compound, the z-score in assay [3] was -1.54; in assay [4] it was -3.83 (inactive); in assay [5], -0.056 (inactive); in assay [6], 0.324 (inactive).
In the case of `CC(C)C[C@@H]1NC(=O)[C@H]2C[C@@H](C(=O)NCCCCCCN(C)C)[C@@H](c3ccc(O)cc3)N2C1=O`, the composite z-score was 1.2 (inactive) in assay [1] and 0.876 in assay [2]. Also, the z-score in assay [3] was 1.26; in assay [4], -1.57 (inactive); in assay [5], 0.731 (inactive); in assay [6], 0.387 (inactive).
For the compound `C=CC[C@@]1(C(=O)N(C)C)N=C(c2ccc(OCCCO)cc2)O[C@@H]1c1ccccc1N=[N+]=[N-]`, the composite z-score in assay [1] is 0.158 (inactive); in assay [2], 0.888. Also, the z-score was -2.09 in assay [3], -3.42 (inactive) in assay [4], 0.0664 (inactive) in assay [5] and 0.157 (inactive) in assay [6].
With `C[C@@]1([C@@H](NC(=O)c2ccccc2)c2ccc(-c3ccccc3)cc2)C[C@H]1C1CCCCC1`, the composite z-score in assay [1] is 0.192 (inactive); in assay [2], -1.44. Further, the z-score was -0.206 in assay [3], -0.0623 (inactive) in assay [4], 0.664 (inactive) in assay [5] and -0.296 (inactive) in assay [6].
As to `O=C1O[C@H](c2ccccc2)[C@H](c2ccccc2)N2[C@H]1[C@@H](C(=O)NC[C@H](O)c1ccccc1)[C@]1(C(=O)Nc3ccccc31)[C@H]2c1ccc(OCCO)cc1`, the composite z-score in assay [1] is 0.674 (inactive); in assay [2], 0.809. Moreover, the z-score in assay [3] was 0.249; in assay [4], -5.01 (inactive); in assay [5], -0.0282 (inactive); in assay [6], 0.177 (inactive).
Turning to `O=C1NC(=O)C2C1C=CC(C(O)Cc1ccccc1)N2Nc1ccc(Cl)cc1Cl` (configuration not stated), the composite z-score in assay [1] is 0.0966 (inactive); in assay [2] it was -0.474. Moreover, the z-score was 0.17 in assay [3], -5.64 (inactive) in assay [4], 0.985 (inactive) in assay [5] and 1.09 (inactive) in assay [6].
